Inconclusive results are not listed. A number with no mark means an inactive call. Calls of active or inactive are those of the source. The call rests on the fitted dose curve; in most records, active means well fitted curve in the direction sought with a large enough effect; inconclusive means small, poorly fitted or top-dose-only effect, or another doubt; inactive means no such curve, though single readings can be large; an effect the other way counts as inactive or inconclusive.
Biological target: Aldehyde dehydrogenase, mitochondrial (Homo sapiens) (UniProt P05091)
Experiment: qHTS for Inhibitors of the Aldehyde Dehydrogenase Family (ALDH2) Primary screen (AID 2061308); further: nearly all actives have a fitted effect of over 55% in size; further: potency means the concentration at half of the fitted maximal effect;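 on activity change, negative = inhibition: plate controls were vehicle for no effect and reference inhibitor for full effect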
Settings: ALDH2 enzyme inhibition qHTS, 1536-well; series mostly up to 56 µM; activity change, negative = inhibition: at the top concentration

SMILES | activity change, negative = inhibition | Potency
O=C(Nc1ccc(S(=O)(=O)Nc2nccs2)cc1)c1cccnc1 | -8.11% | –
Cc1csc(CNc2ncnc3ccc(-c4cccnc4)cc23)c1 | 10.3% | –
COc1ccc(N2C(=O)c3ccccc3S2(=O)=O)cc1 | -6.98% | –
C=C1CCC2C(C)(C(=O)OC)CCCC2(C)C1CCC1=CCOC1=O (centres undefined) | 13% | –
c1ccc(OCc2nnc3ccc(-c4ccccc4)nn23)cc1 | -1.46% | –
Cc1ccc(OCCn2c(CCNC(=O)c3cccc(C#N)c3)nc3ccccc32)cc1 | -4.09% | –
O=C(NCc1cccnc1)C1CCN(S(=O)(=O)c2cccs2)CC1 | 7.65% | –
O=C(OCC#CCSc1nnc(-c2cccc3ccccc23)o1)c1cccc(C(F)(F)F)c1 | -10.2% | –
N#Cc1c(-c2ccc(F)c(Br)c2)no[n+]1[O-] | – | 3.98 µM (active)
CC(=O)c1ccc(N2CCN(S(=O)(=O)c3ccc4c(c3)CC(C)N4C(C)=O)CC2)cc1 (centres undefined) | 24.3% | –
O=C(Nc1ccccc1)Nc1nc(Nc2cc(F)cc(F)c2)nc(NC2CCCC2)n1 | 4.49% | –
CCC(C)/C=C(C)/C=C/C1=CC2=C(Cl)C(=O)C(C)(OC(C)=O)C(=O)C2(O)C(OC)O1 (centres undefined) | -17.1% [at 28 µM] | –
Nc1nc(Nc2cc(F)cc(F)c2)nc(NC2CCCC2)n1 | 4.93% | –
Cc1ccc(NS(=O)(=O)c2cc3c(cc2N[C@@H](C)CO)NC(=O)CC3)cc1Cl | -7.61% | –
Cc1ccc2nc3sc(C(=O)N4CCN(C5CCN(C)CC5)CC4)cc3cc2c1 | -1.16% | –
Cc1cc(C)n2ncc(C(=O)NCc3ccccc3)c2n1 | 0.0789% | –
O=C(NCC#CCSc1nnc(-c2cccc3ccccc23)o1)c1cccs1 | -23.8% | –
O=C1CCCC2=C1C(c1ccccc1)N=C(Nc1nc3ccccc3o1)N2 (centres undefined) | 0.937% | –
COc1ccc(S(=O)(=O)Nc2cc(OC)cc3cccnc23)cc1 | -19.3% | –
Cn1cnc(S(=O)(=O)Nc2cnccc2C(=O)Nc2nc(-c3ccccc3)cs2)c1 | -5.71% | –
COc1cc(NC(=O)c2cnn3c(C)cc(C)nc23)cc(OC)c1OC | 11.4% | –
O=C(O)c1ccc(CSc2nnc(-c3cccc(S(=O)(=O)NC4CCCC4)c3)n2-c2ccc(F)cc2)cc1 | 0.0037% | –
CC(O)c1ccc(-c2ccc3ncnc(N4CCOCC4)c3c2)o1 (centres undefined) | – | 8.91 µM (active)
N#Cc1c(-c2cccc([N+](=O)[O-])c2)no[n+]1[O-] | – | 7.94 µM (active)

Biological target: Retinal dehydrogenase 2 (Homo sapiens) (UniProt O94788)
Experiment: qHTS for Inhibitors of the Aldehyde Dehydrogenase Family (ALDH1A2) Confirmation screens (AID 2061314); further: nearly all actives have a fitted effect of over 65% in size; further: potency means the concentration at half of the fitted maximal effect; on activity, negative = inhibition: on the % scale 0 is the no-effect control and ±100 the full control effect
Settings: ALDH1A2 enzyme inhibition qHTS confirmation; series mostly up to 45.9 µM; activity, negative = inhibition: at the top concentration

SMILES | Potency | activity, negative = inhibition
CC(=O)Nc1ncc(S(=O)(=O)Nc2cnccc2C(=O)Nc2nc(-c3ccccc3)cs2)s1 | 10.1 µM (active) | –
c1ccc(CNc2ccc(N3CCOCC3)cc2)cc1 | 12.7 µM (active) | –
CN1CCN(c2cccc(Nc3nn4c(=O)c5ccc(N(C)C)cc5nc4s3)c2)CC1 | 14.2 µM (active) | –
Cc1cc(-c2nnc3n2CCCCC3)c(C)n1-c1ccc([N+](=O)[O-])cc1 | 22.5 µM (active) | –
CC(C)(C)OC(=O)N1CCN(c2ccc(NCc3ccc(-c4ccc(C#N)cc4)nc3)cc2)CC1 | – | 2.46%
N#Cc1c(-c2ccc(F)c(Br)c2)no[n+]1[O-] | 2.52 µM (active) | –
Cc1ccc(NS(=O)(=O)c2cc3c(cc2N[C@@H](C)CO)NC(=O)CC3)cc1Cl | 22.5 µM (active) | –
Cc1ccc2nc3sc(C(=O)N4CCN(C5CCN(C)CC5)CC4)cc3cc2c1 | – | -8.15%
O=C(NCC#CCSc1nnc(-c2cccc3ccccc23)o1)c1cccs1 | 12.7 µM (active) | –
O=C1CCCC2=C1C(c1ccccc1)N=C(Nc1nc3ccccc3o1)N2 (centres undefined) | – | -30.6%
COc1ccc(S(=O)(=O)Nc2cc(OC)cc3cccnc23)cc1 | 1.42 µM (active) | –
CC(O)c1ccc(-c2ccc3ncnc(N4CCOCC4)c3c2)o1 (centres undefined) | 14.2 µM (active) | –
N#Cc1c(-c2cccc([N+](=O)[O-])c2)no[n+]1[O-] | 5.04 µM (active) | –

Biological target: Retinaldehyde dehydrogenase 3 (Homo sapiens) (UniProt P47895)
Experiment: qHTS for Inhibitors of the Aldehyde Dehydrogenase Family (ALDH1A3) Primary screen (AID 2061315);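 further: plate controls were DMSO vehicle for no effect and reference inhibitor for full effect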
Settings: ALDH inhibition qHTS; series mostly up to 56 µM; activity change, negative = inhibition: at the top concentration

SMILES | activity change, negative = inhibition | Potency
CC(=O)Nc1ncc(S(=O)(=O)Nc2cnccc2C(=O)Nc2nc(-c3ccccc3)cs2)s1 | 16.9% | –
Cc1cc(-c2nnc3n2CCCCC3)c(C)n1-c1ccc([N+](=O)[O-])cc1 | 1.06% | –
Cn1nnnc1Sc1ncnc2scc(-c3cccc4ccccc34)c12 | 1.41% | –
Cc1ccc(S(=O)(=O)Nc2cccc(C(=O)Nc3nc(-c4ccc(Cl)cc4)cs3)c2)cc1 | 12.4% | –
COc1ccc(CN(Cc2ccccc2)C(=O)c2ccccc2)cc1COc1ccc(NC(C)=O)cc1 | 1.13% | –
O=S1(=O)N=C(OCc2ccccc2)c2ccccc21 | -0.207% | –
CC(C)(C)OC(=O)N1CCN(c2ccc(NCc3ccc(-c4ccc(C#N)cc4)nc3)cc2)CC1 | -7.55% | –
COc1ccc(C2Nc3ccccc3C(=O)N2Cc2ccccc2)cc1COc1c(C)cc(NC(C)=O)cc1C (centres undefined) | 1.04% | –
Cc1cc(C)nc(NC(=S)N2CCN(c3cc(C(F)(F)F)nc4ccccc34)CC2)c1 | 14.4% | –
NC(=O)c1cccc(C[C@H](C(=O)O)N2C(=O)c3ccc(C(=O)O)cc3C2=O)c1 | 1.22% | –
Cc1ccc(S(=O)(=O)Nc2ccc(Cl)cc2C(=O)Nc2nc(-c3ccccc3)cs2)cc1 | – | inactive
O=C(Nc1ccc2ccccc2c1)Nc1nnc(-c2ccc(Cl)cc2Cl)s1 | 15% | –
COc1ccc(C(=O)Oc2ccc(-c3nc4ccccc4[nH]3)cc2)cc1OC | 7.18% | –
CCOc1ccc(CCNC(=O)c2cc3sccc3n2Cc2ccccc2)cc1OCC | 18% | –
O=C(Nc1ccc(S(=O)(=O)Nc2nccs2)cc1)c1cccnc1 | 1.95% | –
Cc1csc(CNc2ncnc3ccc(-c4cccnc4)cc23)c1 | -1.69% | –
COc1ccc(N2C(=O)c3ccccc3S2(=O)=O)cc1 | -4.85% | –
C=C1CCC2C(C)(C(=O)OC)CCCC2(C)C1CCC1=CCOC1=O (centres undefined) | 1.54% | –
c1ccc(OCc2nnc3ccc(-c4ccccc4)nn23)cc1 | 4.15% | –

SMILES | activity change, negative = inhibition | Potency
Cc1ccc(OCCn2c(CCNC(=O)c3cccc(C#N)c3)nc3ccccc32)cc1 | 2.59% | –
O=C(NCc1cccnc1)C1CCN(S(=O)(=O)c2cccs2)CC1 | -4.42% | –
O=C(OCC#CCSc1nnc(-c2cccc3ccccc23)o1)c1cccc(C(F)(F)F)c1 | 3.15% | –
N#Cc1c(-c2ccc(F)c(Br)c2)no[n+]1[O-] | -10.3% | –
CC(=O)c1ccc(N2CCN(S(=O)(=O)c3ccc4c(c3)CC(C)N4C(C)=O)CC2)cc1 (centres undefined) | -13.9% | –
O=C(Nc1ccccc1)Nc1nc(Nc2cc(F)cc(F)c2)nc(NC2CCCC2)n1 | 11.4% | –
CCC(C)/C=C(C)/C=C/C1=CC2=C(Cl)C(=O)C(C)(OC(C)=O)C(=O)C2(O)C(OC)O1 (centres undefined) | -7.05% [at 28 µM] | –
Nc1nc(Nc2cc(F)cc(F)c2)nc(NC2CCCC2)n1 | -1.92% | –
Cc1ccc(NS(=O)(=O)c2cc3c(cc2N[C@@H](C)CO)NC(=O)CC3)cc1Cl | 1.03% | –
Cc1ccc2nc3sc(C(=O)N4CCN(C5CCN(C)CC5)CC4)cc3cc2c1 | -6% | –
Cc1cc(C)n2ncc(C(=O)NCc3ccccc3)c2n1 | 3.4% | –
O=C(NCC#CCSc1nnc(-c2cccc3ccccc23)o1)c1cccs1 | 17.3% | –
O=C1CCCC2=C1C(c1ccccc1)N=C(Nc1nc3ccccc3o1)N2 (centres undefined) | 14.6% | –
Cn1cnc(S(=O)(=O)Nc2cnccc2C(=O)Nc2nc(-c3ccccc3)cs2)c1 | 2.24% | –
COc1cc(NC(=O)c2cnn3c(C)cc(C)nc23)cc(OC)c1OC | -2.15% | –
O=C(O)c1ccc(CSc2nnc(-c3cccc(S(=O)(=O)NC4CCCC4)c3)n2-c2ccc(F)cc2)cc1 | 1.65% | –
CC(O)c1ccc(-c2ccc3ncnc(N4CCOCC4)c3c2)o1 (centres undefined) | – | inactive
N#Cc1c(-c2cccc([N+](=O)[O-])c2)no[n+]1[O-] | -10.3% | –

From PubChem BioAssay (NCATS)
